# According to PubChem BioAssay (EPA / NIEHS):
# The source made the active and inactive calls. Rule for the calls: active = hit-call score of the fitted dose curve at least 0.9, where 1 is the maximum; inactive = score below 0.9.
# Assays:
# [1] = ATG_GRE_CIS: Attagene CIS-FACTORIAL HepG2 Assay for human Glucocorticoid Response Elements (GRE) (AID 2282947); conditions: HepG2 GRE cis-reporter, Attagene multiplex mRNA; actives raise or lower the signal
# Outline: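 Following 24 h chemical exposure of transiently transfected HepG2 cells, total RNA was reverse-transcribed and reporter cDNA amplified, fluorescently labelled and sized by capillary electrophoresis. Signal gain or loss was fitted relative to DMSO vehicle.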
# [2] = ATG_ISRE_CIS: Attagene CIS-FACTORIAL HepG2 Assay for human Interferon Regulatory Factor 1 (IRF1) binding to an Interferon-Stimulated Response Element (ISRE) (AID 2282948); conditions: HepG2 ISRE cis-reporter (Attagene), mRNA transcription readout; actives raise or lower the signal
# Outline: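 Quantitation relies on labelled RT-PCR fragments separated by capillary electrophoresis. Human HepG2 cells bearing cis-promoter reporter constructs were treated 24 h; DMSO served as baseline for bidirectional fitting.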
# [3] = ATG_M_32_CIS: Attagene CIS-FACTORIAL HepG2 Assay for M32 Transcription Factor (Internal Marker) (AID 2282949); conditions: HepG2 Attagene cis-factorial M32 reporter, mRNA; actives raise or lower the signal;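 note: background control marker of the multiplexed CIS panel rather than a real target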
# Outline: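 HepG2 cells transiently transfected with multiplexed cis-regulated reporter units, dosed 24 h. Reporter mRNA quantified by RT-PCR, 6-FAM labelling, HpaI digestion and capillary electrophoresis; bidirectional fit vs DMSO.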
# [4] = molecular target: Hypoxia-inducible factor 1-alpha (Homo sapiens) (UniProt Q16665); test: ATG_HIF1a_CIS: Attagene CIS-FACTORIAL HepG2 Assay for human Hypoxia Inducible Factor 1 (HIF1A) (AID 2282951); conditions: HepG2 Attagene cis-factorial HIF1a reporter transcription; actives raise or lower the signal
# Outline: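 Endogenous-TF cis reporter readout, human HepG2 cells, 24 h incubation; mRNA detected via RT-PCR and capillary electrophoresis fluorescence; DMSO-normalised bidirectional fitting.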
# [5] = molecular target: Hepatocyte nuclear factor 6 (Homo sapiens) (UniProt Q9UBC0); test: ATG_HNF6_CIS: Attagene CIS-FACTORIAL HepG2 Assay for human Hepatocyte Nuclear Factor 6 (HNF6) (AID 2282952); conditions: HepG2 Attagene cis-factorial HNF6 reporter transcription; actives raise or lower the signal
# Outline: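 HepG2 cells transiently transfected with cis-element-driven multiplexed reporter units measuring endogenous transcription factor activity. After 24 h exposure, reporter mRNA quantified by RT-PCR, FAM-labelled fragments and capillary electrophoresis; bidirectional fitting versus DMSO.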
# [6] = molecular target: Heat shock factor protein 1 (Homo sapiens) (UniProt Q00613); test: ATG_HSE_CIS: Attagene CIS-FACTORIAL HepG2 Assay for human Heat Shock Transcription Factor 1 (HSE) (AID 2282953); conditions: HepG2 HSE cis-reporter, Attagene RNA transcription; actives raise or lower the signal
# Outline: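 HepG2 cells transfected with cis-promoter reporter units sensing endogenous transcription factor activity; reporter mRNA quantified 24 h post-dose by RT-PCR and capillary electrophoresis of 6-FAM-labelled products. Bidirectional fitting against DMSO.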
# [7] = ATG_MRE_CIS: Attagene CIS-FACTORIAL HepG2 Assay for human Metal Responsive Element (MRE) (AID 2282954); conditions: HepG2 MRE cis-reporter transcription, Attagene multiplex; actives raise or lower the signal
# Outline: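 Step one: transfect HepG2 with cis-regulated reporter units. Step two: dose 24 h. Step three: isolate RNA, RT-PCR, 6-FAM label, HpaI digest, capillary electrophoresis. Fit bidirectionally to DMSO.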
# [8] = ATG_PBREM_CIS: Attagene CIS-FACTORIAL HepG2 Assay for human Phenobarbital-responsive Enhancer Module (PBREM) (AID 2282955); conditions: HepG2 PBREM cis-reporter, Attagene multiplexed transcription; actives raise or lower the signal
# Outline: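 Readout: reporter mRNA, fluorescent RT-PCR fragments separated by capillary electrophoresis. System: HepG2 transiently transfected with cis-regulated reporter units. Exposure: 24 h. Analysis: bidirectional, DMSO baseline.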
# [9] = ATG_M_06_CIS: Attagene CIS-FACTORIAL HepG2 Assay for M06 Transcription Factor (Internal Marker) (AID 2282950); conditions: HepG2 Attagene CIS-FACTORIAL M06 internal marker reporter; actives raise or lower the signal
# Outline: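 Internal background marker within multiplexed cis-reporter HepG2 system. Cells transiently transfected, dosed 24 h; reporter mRNA measured by RT-PCR, HpaI digestion and capillary electrophoresis. Bidirectional fit relative to DMSO.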
# Sequence of Hepatocyte nuclear factor 6 (Homo sapiens) (Q9UBC0 whole entry, looked up, the tested form may be a part): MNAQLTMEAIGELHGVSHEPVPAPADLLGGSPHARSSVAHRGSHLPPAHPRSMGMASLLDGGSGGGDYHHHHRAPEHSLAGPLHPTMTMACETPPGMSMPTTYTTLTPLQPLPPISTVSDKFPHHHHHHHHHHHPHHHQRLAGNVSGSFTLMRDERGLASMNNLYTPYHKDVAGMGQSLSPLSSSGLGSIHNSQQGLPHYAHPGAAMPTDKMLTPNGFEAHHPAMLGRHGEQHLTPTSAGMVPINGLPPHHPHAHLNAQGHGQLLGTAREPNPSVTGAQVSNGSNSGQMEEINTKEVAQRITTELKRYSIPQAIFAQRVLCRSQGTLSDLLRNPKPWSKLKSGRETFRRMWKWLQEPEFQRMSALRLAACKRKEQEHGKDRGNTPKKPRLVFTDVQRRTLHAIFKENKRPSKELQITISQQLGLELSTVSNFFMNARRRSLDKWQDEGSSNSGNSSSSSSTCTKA
# Sequence of Heat shock factor protein 1 (Homo sapiens) (Q00613 whole entry, looked up): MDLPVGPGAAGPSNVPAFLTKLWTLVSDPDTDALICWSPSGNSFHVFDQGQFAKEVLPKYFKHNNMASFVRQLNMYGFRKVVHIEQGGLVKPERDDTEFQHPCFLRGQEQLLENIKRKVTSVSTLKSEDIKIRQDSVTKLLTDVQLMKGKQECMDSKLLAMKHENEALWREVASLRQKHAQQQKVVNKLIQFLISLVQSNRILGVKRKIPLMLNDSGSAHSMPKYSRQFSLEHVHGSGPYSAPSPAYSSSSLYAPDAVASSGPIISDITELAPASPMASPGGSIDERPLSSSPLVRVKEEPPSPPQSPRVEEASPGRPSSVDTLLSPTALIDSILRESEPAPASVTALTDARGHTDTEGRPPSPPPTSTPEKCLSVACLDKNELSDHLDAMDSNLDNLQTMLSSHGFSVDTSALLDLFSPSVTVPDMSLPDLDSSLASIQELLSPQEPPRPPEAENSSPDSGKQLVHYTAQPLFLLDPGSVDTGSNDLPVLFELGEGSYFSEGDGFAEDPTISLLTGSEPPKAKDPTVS
# Sequence of Hypoxia-inducible factor 1-alpha (Homo sapiens) (Q16665 whole entry, looked up): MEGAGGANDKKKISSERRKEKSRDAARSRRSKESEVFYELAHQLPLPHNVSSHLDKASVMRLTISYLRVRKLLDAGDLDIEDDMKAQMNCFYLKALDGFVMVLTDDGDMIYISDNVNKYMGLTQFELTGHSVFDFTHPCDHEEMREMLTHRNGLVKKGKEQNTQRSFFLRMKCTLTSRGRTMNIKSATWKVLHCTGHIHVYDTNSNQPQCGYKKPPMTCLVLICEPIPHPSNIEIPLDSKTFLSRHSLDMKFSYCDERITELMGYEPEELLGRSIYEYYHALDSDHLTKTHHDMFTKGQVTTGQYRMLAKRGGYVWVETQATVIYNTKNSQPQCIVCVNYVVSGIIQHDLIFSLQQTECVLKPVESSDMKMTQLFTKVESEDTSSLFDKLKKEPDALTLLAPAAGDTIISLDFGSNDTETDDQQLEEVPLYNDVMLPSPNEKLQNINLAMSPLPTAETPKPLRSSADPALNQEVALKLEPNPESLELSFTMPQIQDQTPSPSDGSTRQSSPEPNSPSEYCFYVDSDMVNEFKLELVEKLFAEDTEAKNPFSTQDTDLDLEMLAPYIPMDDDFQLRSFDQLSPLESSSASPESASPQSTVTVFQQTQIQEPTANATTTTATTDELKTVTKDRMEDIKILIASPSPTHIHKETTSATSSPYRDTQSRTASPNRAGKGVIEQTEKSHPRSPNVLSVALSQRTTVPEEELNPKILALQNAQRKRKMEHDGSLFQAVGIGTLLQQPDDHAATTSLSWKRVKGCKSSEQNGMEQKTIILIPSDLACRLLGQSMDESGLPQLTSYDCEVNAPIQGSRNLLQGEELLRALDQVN
smiles,measurement,setting,value
CC=Cc1ccc(OCC)c(O)c1,outcome,[1],inactive
same,outcome,[2],inactive
same,outcome,[3],inactive
same,outcome,[4],inactive
same,outcome,[5],inactive
same,outcome,[6],inactive
same,outcome,[7],inactive
same,outcome,[8],inactive
COCCc1ccc(OCC(O)CNC(C)C)cc1 (stereo unspecified),outcome,[1],inactive
same,outcome,[2],inactive
same,outcome,[3],inactive
same,outcome,[9],inactive
same,outcome,[5],inactive
same,outcome,[7],inactive
same,outcome,[8],inactive
CCCCC(CC)COC(C)=O (stereo unspecified),outcome,[1],inactive
same,outcome,[2],inactive
same,outcome,[3],inactive
same,outcome,[5],inactive
same,outcome,[6],inactive
same,outcome,[7],inactive
same,outcome,[8],inactive
CCC(Cl)C(Cl)C(Cl)CC(Cl)C(Cl)C(C)Cl (stereo unspecified),outcome,[1],inactive
same,outcome,[2],inactive
same,outcome,[9],inactive
same,outcome,[5],inactive
same,outcome,[6],inactive
same,AC50,[7],74 µM (active)
C=C(C)CNCC,outcome,[1],inactive
same,outcome,[2],inactive
same,outcome,[3],inactive
same,outcome,[4],inactive
same,outcome,[5],inactive
same,outcome,[6],inactive
same,outcome,[7],inactive
same,outcome,[8],inactive
COc1cc(CCC(C)=O)ccc1O,outcome,[1],inactive
same,outcome,[2],inactive
same,outcome,[9],inactive
same,outcome,[4],inactive
same,outcome,[5],inactive
same,outcome,[6],inactive
same,outcome,[7],inactive
same,outcome,[8],inactive
COc1cc(Cl)c(OC)cc1N,outcome,[1],inactive
same,outcome,[2],inactive
same,outcome,[9],inactive
same,outcome,[4],inactive
same,outcome,[5],inactive
same,outcome,[6],inactive
same,outcome,[7],inactive
CCc1ccc(O)c(OC)c1,outcome,[1],inactive
same,outcome,[2],inactive
same,outcome,[3],inactive
same,outcome,[9],inactive
same,outcome,[5],inactive
same,outcome,[6],inactive
same,outcome,[7],inactive
same,outcome,[8],inactive
CCCCCCCCSCCO,outcome,[1],inactive
same,outcome,[2],inactive
same,outcome,[3],inactive
same,outcome,[4],inactive
same,outcome,[5],inactive
same,outcome,[6],inactive
same,AC50,[7],153 µM (active)
same,outcome,[8],inactive
CN1C(=O)c2ccccc2C1=O,outcome,[1],inactive
same,outcome,[2],inactive
same,outcome,[3],inactive
same,outcome,[9],inactive
same,outcome,[5],inactive
same,outcome,[6],inactive
same,outcome,[7],inactive
same,outcome,[8],inactive
COC(=O)c1ccc(C)cc1C1=NC(C)(C(C)C)C(=O)N1 (stereo unspecified) (tested in a mixture with another compound),outcome,[1],inactive
same,outcome,[2],inactive
same,outcome,[9],inactive
same,outcome,[4],inactive
same,outcome,[5],inactive
same,outcome,[6],inactive
same,outcome,[7],inactive
same,outcome,[8],inactive
CC(=O)NCCO,outcome,[1],inactive
same,outcome,[2],inactive
same,outcome,[9],inactive
same,outcome,[5],inactive
same,outcome,[6],inactive
same,outcome,[7],inactive
same,outcome,[8],inactive
CC(C=O)Cc1ccc(C(C)(C)C)cc1 (stereo unspecified),outcome,[1],inactive
same,outcome,[2],inactive
same,outcome,[9],inactive
same,outcome,[4],inactive
same,outcome,[5],inactive
same,outcome,[6],inactive
same,outcome,[7],inactive
same,outcome,[8],inactive
N[C@@H](Cc1cc(I)c(Oc2cc(I)c(O)c(I)c2)c(I)c1)C(=O)O,outcome,[1],inactive
same,outcome,[2],inactive
same,outcome,[3],inactive
same,outcome,[9],inactive
same,outcome,[5],inactive
same,outcome,[6],inactive
same,AC50,[7],27.8 µM (active)
same,AC50,[8],11.2 µM (active)
CSc1c(Cl)c(Cl)c(Cl)c(Cl)c1Cl,outcome,[1],inactive
same,AC50,[2],27.9 µM (active)
same,outcome,[3],inactive
same,outcome,[9],inactive
same,outcome,[4],inactive
same,outcome,[5],inactive
same,outcome,[6],inactive
same,outcome,[8],inactive
Nc1ccn([C@H]2CS[C@@H](CO)O2)c(=O)n1,outcome,[1],inactive
same,outcome,[2],inactive
same,outcome,[3],inactive
same,outcome,[9],inactive
same,outcome,[5],inactive
same,outcome,[6],inactive
same,outcome,[7],inactive
same,outcome,[8],inactive
c1ccc(Oc2ccccc2)cc1,outcome,[1],inactive
same,outcome,[2],inactive
same,outcome,[9],inactive
same,outcome,[4],inactive
same,outcome,[5],inactive
same,outcome,[6],inactive
same,outcome,[7],inactive
same,outcome,[8],inactive
CCc1ncc(C)[nH]1,outcome,[1],inactive
same,outcome,[2],inactive
same,outcome,[3],inactive
same,outcome,[9],inactive
same,outcome,[4],inactive
same,outcome,[5],inactive
same,outcome,[6],inactive
same,outcome,[8],inactive
CC(C)Nc1nc(N)nc(Cl)n1,outcome,[1],inactive
same,outcome,[2],inactive
same,outcome,[9],inactive
same,outcome,[5],inactive
same,outcome,[6],inactive
same,outcome,[7],inactive
same,outcome,[8],inactive
C=C(C)C1CC=C(C)C(=O)C1 (stereo unspecified),outcome,[1],inactive
same,outcome,[2],inactive
same,outcome,[3],inactive
same,outcome,[4],inactive
same,outcome,[5],inactive
same,outcome,[6],inactive
same,outcome,[7],inactive
O=C1OC(=O)c2c(Br)c(Br)c(Br)c(Br)c21,outcome,[1],inactive
same,outcome,[2],inactive
same,outcome,[9],inactive
same,outcome,[4],inactive
same,outcome,[5],inactive
same,outcome,[6],inactive
same,outcome,[7],inactive
same,outcome,[8],inactive
NCCNc1cccc2ccccc12,outcome,[1],inactive
same,outcome,[2],inactive
same,outcome,[3],inactive
same,outcome,[9],inactive
same,AC50,[4],100 µM (active)
same,outcome,[5],inactive
same,outcome,[6],inactive
same,outcome,[8],inactive
C=CCCC(=O)/C=C/C1C(C)=CCCC1(C)C (stereo unspecified),outcome,[1],inactive
same,outcome,[2],inactive
same,outcome,[3],inactive
same,outcome,[9],inactive
same,outcome,[5],inactive
same,AC50,[6],152 µM (active)
same,AC50,[7],150 µM (active)
same,outcome,[8],inactive
COC(=O)Nc1ccc(Cl)c(Cl)c1,AC50,[1],25.7 µM (active)
same,AC50,[2],30.7 µM (active)
same,outcome,[3],inactive
same,outcome,[4],inactive
same,outcome,[5],inactive
same,outcome,[6],inactive
same,AC50,[7],49.7 µM (active)
same,outcome,[8],inactive
CN1CCOCC1,outcome,[1],inactive
same,outcome,[2],inactive
same,AC50,[3],100 µM (active)
same,outcome,[9],inactive
same,outcome,[5],inactive
same,outcome,[6],inactive
same,outcome,[8],inactive
CCOC(=O)c1ccc(N)cc1,outcome,[1],inactive
same,outcome,[2],inactive
same,outcome,[3],inactive
same,outcome,[9],inactive
same,outcome,[5],inactive
same,AC50,[6],25.7 µM (active)
same,outcome,[7],inactive
same,outcome,[8],inactive
c1ccc(CN(Cc2ccccc2)Cc2ccccc2)cc1,outcome,[1],inactive
same,outcome,[2],inactive
same,outcome,[3],inactive
same,outcome,[9],inactive
same,outcome,[4],inactive
same,outcome,[5],inactive
same,outcome,[6],inactive
same,outcome,[8],inactive
CN(C)c1cccc(O)c1,outcome,[1],inactive
same,outcome,[2],inactive
same,outcome,[3],inactive
same,outcome,[9],inactive
same,outcome,[4],inactive
same,outcome,[5],inactive
same,outcome,[6],inactive
same,outcome,[8],inactive
Cc1occc(=O)c1OC(=O)C(C)C,outcome,[1],inactive
same,outcome,[2],inactive
same,outcome,[3],inactive
same,outcome,[4],inactive
same,outcome,[5],inactive
same,outcome,[6],inactive
same,outcome,[7],inactive
same,outcome,[8],inactive
CC(C)NCC(O)COc1ccc(CC(N)=O)cc1 (stereo unspecified),outcome,[2],inactive
same,outcome,[3],inactive
same,outcome,[9],inactive
same,outcome,[5],inactive
same,outcome,[6],inactive
same,outcome,[7],inactive
CCN(CCN)c1cccc(C)c1,outcome,[2],inactive
same,outcome,[3],inactive
same,outcome,[9],inactive
same,outcome,[4],inactive
same,outcome,[5],inactive
same,outcome,[8],inactive
CS(=O)(=O)c1ccc(Cl)cc1,outcome,[1],inactive
same,outcome,[2],inactive
same,outcome,[5],inactive
same,outcome,[6],inactive
same,outcome,[7],inactive
same,outcome,[8],inactive
